Shown is part of a subset that was picked to be rich in hits.
mHTT-CaM PPI inh = disrupts binding of mutant huntingtin to calmodulin; inhibition, % at 15 µM; AlphaScreen His-mHTT/GST-CaM binding, luminescence; P42858; 3.6% of 190,000 active;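 note: 0% = both proteins with DMSO and 100% = one protein alone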
Pf apPOL inh = Pf-apPOL DNA polymerase inhibition; Recombinant Pf-apPOL, molecular beacon fluorescence, 1.5 h; inhibition, % at 10 µM; 0.25% of 210,000 active; AID 1794808
An asterisk follows results filed as active; x = not tested or not shown. Cut-off read from the data, not from the text of the source: active = inhibition above about 50%; inactive = the rest.

SMILES	mHTT-CaM PPI inh	Pf apPOL inh
O=[N+]([O-])c1cc(CN2CCN(c3ccccc3)CC2)ccc1O	3.4	-3.8
Cc1c(C(=O)O)nnn1Cc1ccccc1F	-7.6	0.0
CN(C)C(=O)Oc1ccc2c(c1)OC(=Cc1cccc([N+](=O)[O-])c1)C2=O	7.1	0.2
O=C(CN1C(=O)CN=C(c2ccccc2)c2ccccc21)Nc1cccc(Cl)c1	27.0	-0.8
Cc1nccc2c1[nH]c1ccccc12	x	10.9
Cn1cc(C(=O)NCc2ccc(F)cc2)c2cccnc21	-8.6	-10.3
COc1ccc(-n2c(C)nc3cc(C(=O)N4CCC5(CC4)OCCO5)ccc32)cc1	1.0	-3.6
CCC(=O)Nc1ccc(Cl)cc1C(=O)c1ccccc1	-0.4	-2.8
O=[N+]([O-])c1ccc(N2CCCC(O)C2)c2cccnc12 (stereo not given)	-1.8	1.9
COc1cc2c(cc1OC)-c1c(OC)c(OC)c([N+](=O)[O-])c3c1C(C2)N(C)CC3 (stereo not given)	56.6*	x
O=C1CNC(c2ccccc2Cl)c2cc(Br)ccc2N1 (stereo not given)	61.0*	-0.6
O=[N+]([O-])c1ccc(N2CCNCC2)cc1NCCO	-0.1	-1.9
OCCN(CCc1ccccc1)Cc1ccccc1	-13.5	-6.3
O=c1oc2cc([N+](=O)[O-])c(O)c([N+](=O)[O-])c2s1	68.0*	-3.7
Cc1ccc(/C=C2\N=C(c3cncc(Br)c3)OC2=O)cc1	1.0	-2.8
C(SCc1nn[nH]n1)c1nn[nH]n1	x	13.6
O=[N+]([O-])c1ccc(N2CCNCC2)cc1NCCc1ccccc1	91.3*	-3.1
O=[N+]([O-])c1ccc(N2CCN(Cc3ccc(Cl)cc3Cl)CC2)cc1	16.8	-3.7
Brc1ccc2c(c1)C1C=CCC1C(c1cccnc1)N2 (stereo not given)	85.0*	-4.2
CNc1ccc2oc(CC3OC4(CCC3C)OC(C(C)C(=O)c3ccc[nH]3)C(C)CC4C)nc2c1C(=O)O (stereo not given)	x	-11.4
COc1ccc(C=C2Oc3cc(OC(=O)N(C)C)ccc3C2=O)c(OC)c1	0.0	-0.5
CCN(CC)c1ccc(CN2CCN(c3ccccc3)CC2)cc1	50.9*	0.4
O=C1NC(=S)NC(=O)C1=Cc1c(Cl)cccc1Cl	x	32.2
O=Cc1cn(Cc2ccc([N+](=O)[O-])cc2)c2ccccc12	20.9	-0.6
OC(CN(Cc1ccccc1)Cc1ccccc1)c1ccc2cc[nH]c2c1 (stereo not given)	68.5*	2.9
SMILES	mHTT-CaM PPI inh	Pf apPOL inh
Cc1cccc(N2CCN(Cc3ccc(N(C)C)cc3)CC2)c1C	66.6*	-14.3
O=c1cccc2n1CC1CC2CN(C(=S)NCCc2ccccc2)C1 (stereo not given)	-7.5	-2.8
Cc1cccc(NC(=O)CN2C(=O)CN=C(c3ccccc3)c3cc(Cl)ccc32)c1C	54.0*	-19.5
COc1ccc2c(c1)C1(CCN(C(=O)C(C)(C)C)C1)C(=O)N2C (stereo not given)	3.3	2.5
COc1ccccc1CCNCc1ccc2c(c1)OCO2	1.0	-10.1
CNC(=O)Oc1cc([N+](=O)[O-])cc2cccnc12	100.3*	-8.9
COc1ccc2c(c1)C1(CCN(S(=O)(=O)c3cc(F)ccc3C)C1)C(=O)N2C (stereo not given)	9.3	-2.9
CCN(CC)C(=O)c1ccc2c(c1)C1C=CCC1C(C(=O)O)N2 (stereo not given)	75.8*	1.8
O=C1NC(=S)NC(=O)C1=Cc1ccco1	x	91.1*
O=C(NC(O)C(Cl)(Cl)Cl)c1ccc(Cl)cc1 (stereo not given)	-6.0	-2.0
COc1ccc(OC)c(NC(=S)N2CC3CC(C2)c2cccc(=O)n2C3)c1 (stereo not given)	-2.6	-3.5
CCN(CC)C(=O)c1ccc(NC(=O)c2ncn[nH]2)cc1	20.6	0.9
O=c1oc2ccccc2c2c1C(c1ccc(O)cc1)c1c(c3ccccc3oc1=O)O2	95.9*	69.3*
CCc1ccc(C(=O)N2CCC3(C2)C(=O)Nc2ccc(OC)cc23)cc1 (stereo not given)	5.0	-3.9
O=c1[nH]c(O)c(C=C2C=Nc3ccc(OCc4ccccc4)cc32)c(=O)[nH]1	76.0*	-2.7
COc1cc2c(cc1OC)C1c3cc([N+](=O)[O-])ccc3Oc3cc(C#N)c(C#N)cc3N1CC2 (stereo not given)	13.0	-2.4
Cc1cccc(N2CCN(Cc3ccccc3)CC2)c1C	-14.7	-6.1
CN(Cc1ccccc1)C(=C(Cl)Cl)/C(=C1\NCCN1Cc1ccc(Cl)nc1)[N+](=O)[O-]	65.0*	-5.3
c1ccc(N2CCNCC2)nc1	-7.0	x
COc1cccc(CN2CCN(c3ccc(Cl)cc3)CC2)c1OC	1.7	-12.4
COc1ccc(/C=C/[N+](=O)[O-])cc1	26.4	3.6
CN(C)c1ccc(/C=C/[N+](=O)[O-])cc1Br	21.4	3.3
CCc1ccc(C(=O)CCN(C)C)cc1	2.2	-2.2
C=CC1CN2CCC1C(C(O)c1ccnc3ccc(OC)cc13)C2 (stereo not given)	-1.9	1.1
CCCC12CN3CCN(CC(C3)C1O)C2 (stereo not given)	0.4	-2.3
SMILES	mHTT-CaM PPI inh	Pf apPOL inh
COc1cccc(CN2CCN(c3ccc(F)cc3)CC2)c1OC	6.1	57.9*
CC1(C)Cc2c(C#N)c(N3CCNCC3)nc(Cc3ccccc3)c2CO1	3.0	1.9
Cc1ccccc1C(=O)NC(Oc1ccccc1[N+](=O)[O-])C(Cl)(Cl)Cl (stereo not given)	1.0	-1.7
CN1CCCN(CC2=CCC3CC2C3(C)C)CC1 (stereo not given)	-1.6	-13.2
Brc1cccc(C2CC(c3cccnc3)Nc3nnnn32)c1 (stereo not given)	-3.0	8.7
CN1CCN(Cc2ccc(Cl)nc2)/C1=C(/C(Cl)=C(Cl)Cl)[N+](=O)[O-]	7.0	-4.7
O=C(Cc1cccs1)N1CCCN(C2CCN(Cc3ccc(F)cc3)C2=O)CC1 (stereo not given)	60.0*	0.5
CN(C)CCC(=O)c1ccc(Cl)c(Cl)c1	100.2*	-2.4
O=C(c1nccs1)C1CCCN1 (stereo not given)	97.9*	x
Cc1nc2cc(C(=O)N3CCC4(CC3)OCCO4)ccc2n1-c1ccc(Br)cc1	57.0*	-0.7
COc1cc(OC)c(OC)cc1CNCCc1cccc(Cl)c1	1.7	-2.3
Cc1[nH]c2ccccc2c1CCCNC1CCCCC1	10.0	-4.8
NCCc1csc2c1CCCC2	65.5*	x
